Hits are enriched below; roughly 12% of the tested compounds scored in any of these assays.
CHX counter: Cycloheximide Counterscreen for Small Molecule Inhibitors of Shiga Toxin; cell reporter, cycloheximide protein synthesis inhibition counterscreen; max response, %; 12% of 300,000 active; AID 2314, 2010; in the data active = max response mostly above about 13%, no sharp cut-off; inactive = mostly below about 14%; also: read at 38.3 µM for the half of the compounds with a filed dose; 0% is about no effect
Lassa entry inh: qHTS for Inhibitors of binding or entry into cells for Lassa Virus; Lassa virus pseudotype entry inhibition, cell reporter; Potency, µM (highest dose often 37.9 µM), without a hit: at the top dose activity change, negative = inhibition, actives largely listed as inhibitors; 1.2% of 300,000 active; calls by dose curve; tested in HEK293 cells; also: potency is read from the fitted curve at half-maximal effect; % is scaled to controls: 0 for no effect and ±100 for the full control effect; nearly all actives have a fitted effect of over 50% in size
Marburg entry inh: qHTS for inhibitors of binding or entry into cells for Marburg Virus; Marburg virus pseudotyped entry inhibition, cell reporter; Potency, µM (titrated, usually from 37.8 µM), without a hit: top-dose activity change, negative = inhibition, most hits filed as inhibitors; 1.8% of 300,000 active; calls by dose curve; tested in HEK293 cells; also: potency is read from the fitted curve at half-maximal effect; % is scaled to controls: 0 for no effect and ±100 for the full control effect
Shiga toxin inh: A qHTS for Small Molecule Inhibitors of Shiga Toxin; Vero cells, Shiga toxin protein synthesis inhibition reporter; 9.2% of 290,000 active; AID 2315, 2010; inhibition, % at 38.7 µM; in the data active = inhibition mostly above about 28%, no sharp cut-off; inactive = mostly below about 43%; also: 0% is about no effect
Numbers without * were called inactive; ? = inconclusive; · = no result shown; [ ] = remark or other dose.

SMILES	CHX counter	Lassa entry inh	Marburg entry inh	Shiga toxin inh
C=CCNc1nc(-c2c(C)nc3sccn23)cs1	25*	-28%	-28%	50*
Cc1ccc(OCC(=O)N/N=C\c2cccn2C)c([N+](=O)[O-])c1	32*	17%	26%[46.1 µM]	42*
Cc1cccc(NC(=S)NC(C)C(c2ccccc2)N2CCN(C)CC2)c1C (stereo not drawn)	-6	·	?	-6
COC(=O)c1cc2c(N)c(C(=O)c3ccccc3)sc2nc1C(OC)OC	24*	2%[46.1 µM]	13%[46.1 µM]	37
Cc1cccc(C(=O)OC(C)CN2CCOCC2)c1 (stereo not drawn)	28*	?	2%[46.1 µM]	69
C[C@@H]1C=CCC(=O)N[C@@H](c2ccccc2)[C@H](C)C=CCC(=O)N[C@@H]1c1ccccc1	·	?	12%[14.2 µM]	·
COc1ccc(-c2nc3scc(CCNC(=O)c4cc(OC)cc(OC)c4)n3n2)cc1	·	16%[46.1 µM]	·	·
C/C(Cn1cnc([N+](=O)[O-])n1)=N/NC(=O)COc1ccccc1Cl	7	21%	-2%	9
CCCC(C)C(=O)Nc1ccc(Cl)cn1 (stereo not drawn)	8.0*	0%	18%	47*
COc1ccc(-n2c(C)cc(C(=O)Cn3nnc4ccccc4c3=O)c2C)cc1	15*	4%	-11%	18
Cc1cc(NC(=O)Nc2cccc(C)c2C)no1	16	-19%[46.1 µM]	-2%[46.1 µM]	18
O=C1c2ccccc2-c2onc3c(NCCO)cc(NC4CCCCC4)c1c23	·	-20%[46.1 µM]	-43%[46.1 µM]	·
O=C(Nc1nc2ccc(F)cc2s1)C1=NN(c2ccccc2)C(=O)CC1	35*	13%	14%	67*
Cc1cccc2c1cnn2C(=O)Nc1cc(F)ccc1F	40*	·	·	59*
COc1cc(OC)c(C(=O)Oc2ccc3c(c2)OCO3)cc1OC	8	-3%	3%	-10
O=c1ccc(-c2ccc(S(=O)(=O)Nc3cccc(Br)c3)o2)n[nH]1	-2	·	·	17
COc1cnn(-c2ccc(Br)cc2)c(=O)c1SCc1ccccc1	49*	-6%	?	130*
O=C(CSc1nc2ccccc2c2nc3ccccc3n12)NCc1ccco1	28*	-2%	15%	50*
N#Cc1cc(-c2ccccc2)oc1/N=C/c1ccccc1O	29*	2%	-4%[46.1 µM]	18
O=C(Nc1ccc(CN2CCOCC2)cc1)c1ccc(F)cc1	29*	·	·	60*
O=[N+]([O-])c1cccc(C=Nc2cc3c(cc2Br)OCCO3)c1	1	?	26%	2
CCOC(=O)C1(CC2CC2)CCN(C(=O)c2cc(OC)nc3ccccc23)CC1	31*	?	?	88*
Cc1ccc(N2Cc3ccccc3OC(C)C2=O)cc1 (stereo not drawn)	-5	·	·	-18
CCc1ccc(NC(=O)c2ccccc2Br)cc1	35*	-29%	?	61*
CCOC(=O)c1sc(NC(=O)C2c3ccccc3Oc3ccccc32)c(C(=O)OCC)c1C	·	-3%[46.1 µM]	-17%[46.1 µM]	·
SMILES	CHX counter	Lassa entry inh	Marburg entry inh	Shiga toxin inh
C=C(C)CCC1(C)NC(=O)N(c2ccccc2)N1 (stereo not drawn)	2	?	?	28
CCC1C(=O)CC2CCN3C(=O)CCC1C23 (stereo not drawn)	-5	·	·	14
O=[N+]([O-])c1ccccc1S(=O)(=O)Nc1ccc(-c2ccc3nncn3n2)cc1	·	4%	?	·
COc1ccc(CC(=O)NNc2ncnc3c2cnn3-c2ccccc2)cc1	-3	5.2µM*	24%	17
O=C(CCCc1ccccc1)Nc1ccccc1[N+](=O)[O-]	37*	?	6%	27*
O=C(CCCNC(=O)c1ccc(Cl)cc1)NCc1ccccc1Cl	-2	·	·	7
COC(=O)c1c(NC(=O)C(=O)NCC2CCCO2)sc2c1CC(C)(C)OC2 (stereo not drawn)	9	·	·	-10
COc1ccc(N=C2NN=C(c3c(C)[nH]c4ccccc34)CS2)cc1	5	?	11µM*	-6
CC1CCc2c(sc3nnn(Cc4ccccc4)c(=O)c23)C1 (stereo not drawn)	·	-5%[46.1 µM]	1%[46.1 µM]	·
Cc1cc(O)c(/C=N/Nc2ccccc2Cl)c(=O)o1	22*	-2%	?	24
O=C1Cc2cc(CCN3CCN(c4nsc5ccccc45)CC3)c(Cl)cc2N1	-4	5.8µM*	?	19
COc1ccc(NC(=O)c2cccc(OC(=S)N3CCOCC3)c2)cc1	6	·	·	21

Source: PubChem (National Center for Advancing Translational Sciences (NCATS))
